PubChem BioAssay
For some assays here: Potency and affinity values are given separately. The source made the active and inactive calls. Unless noted, the rule behind the calls is not given here.

How the values were obtained:
[1] = antimalarial activity against Dd2 strain (AID 2302;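 active = growth inhibition above 50% at the single 2 µM test dose, taken to imply half-maximal potency below 2 µM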;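 note: 0% = DMSO untreated growth and 100% = chloroquine plus artemisinin killed control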); conditions: P. falciparum Dd2 in RBCs, LDH growth readout, 72 h; at 2 µM; hits give high values
[2] = human hepatoma cell viability loss – ATP luminescence, cytotoxicity control for P. falciparum antimalarial project, primary screen (AID 2303;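 active = inhibition above 50%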;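 note: 0% = DMSO wells and 100% = digitonin-killed cells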); conditions: HepG2 viability, 24-48 h, at 10 µM, hits give high values
[3] = target: L-lactate dehydrogenase (Plasmodium falciparum (isolate CDC / Honduras)) (UniProt Q27743); experiment: PfLDH activity inhibition – cell lysate, 3D7 strain, counter-screen for P. falciparum growth inhibition project (AID 2304);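 note: 0% = vehicle and 100% = reference inhibitor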; conditions: P. falciparum 3D7 crude extract, LDH APAD/NBT absorbance; at 2 µM; hits give high values
[4] = inhibition of 3D7 malaria parasite growth – strain 3D7 (AID 2306);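 note: 0% = DMSO wells and 100% = chloroquine plus artemisinin control wells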; conditions: P. falciparum 3D7 erythrocytic growth, LDH absorbance, 72 h; at 2 µM; hits give high values
[5] = target: Calcium-dependent protein kinase 1 (Plasmodium falciparum (isolate 3D7)) (UniProt P62344); experiment: PfCDPK1 kinase inhibitors, biochemical, TCAMS library (AID 1159585; cut-off not given, nearly all actives have IC50 up to about 0.98 µM;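 note: inhibitors leave more ATP so luminescence rises with inhibition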); conditions: recombinant PfCDPK1, Kinase-Glo ATP depletion luminescence
[6] = target: Plasmodium falciparum protein kinase 6 (PK6, PF3D7_1337100) (UniProt Q8IDW1); experiment: PfPK6 kinase inhibitors, biochemical, TCAMS library (AID 1159586); conditions: recombinant PfPK6, Kinase-Glo ATP depletion luminescence
[7] = target: Protein kinase 7 (PK7), Plasmodium falciparum 3D7 (PF3D7_0213400) (UniProt Q7YTF7); experiment: inhibition of Plasmodium PK7 catalytic activity – biochemical, TCAMS antimalarial set, Kinase-Glo luminescence (AID 1159587); conditions: recombinant PfPK7, Kinase-Glo ATP depletion luminescence
[8] = target: Calcium-dependent protein kinase 4 (Plasmodium falciparum (isolate 3D7)) (UniProt Q8IBS5); experiment: PfCDPK4 kinase inhibitors, biochemical, TCAMS library (AID 1159588; cut-off not given, nearly all actives have IC50 up to about 0.91 µM); conditions: recombinant PfCDPK4, Kinase-Glo ATP depletion luminescence
Sequence of Calcium-dependent protein kinase 4 (Plasmodium falciparum (isolate 3D7)) (Q8IBS5 whole entry, looked up): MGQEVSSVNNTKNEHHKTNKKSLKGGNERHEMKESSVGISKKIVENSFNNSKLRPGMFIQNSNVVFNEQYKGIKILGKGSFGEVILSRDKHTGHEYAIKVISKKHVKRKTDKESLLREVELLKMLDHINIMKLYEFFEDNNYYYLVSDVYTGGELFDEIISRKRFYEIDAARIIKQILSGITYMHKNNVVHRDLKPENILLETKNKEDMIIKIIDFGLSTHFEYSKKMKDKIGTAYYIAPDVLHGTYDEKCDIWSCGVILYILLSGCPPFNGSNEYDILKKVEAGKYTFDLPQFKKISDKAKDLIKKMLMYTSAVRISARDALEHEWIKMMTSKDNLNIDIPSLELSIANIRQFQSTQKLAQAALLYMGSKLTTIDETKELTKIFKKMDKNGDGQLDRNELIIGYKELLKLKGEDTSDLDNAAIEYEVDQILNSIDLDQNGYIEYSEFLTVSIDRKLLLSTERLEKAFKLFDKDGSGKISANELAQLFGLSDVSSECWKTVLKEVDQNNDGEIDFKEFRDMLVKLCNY

Sequence of L-lactate dehydrogenase (Plasmodium falciparum (isolate CDC / Honduras)) (Q27743 whole entry, looked up): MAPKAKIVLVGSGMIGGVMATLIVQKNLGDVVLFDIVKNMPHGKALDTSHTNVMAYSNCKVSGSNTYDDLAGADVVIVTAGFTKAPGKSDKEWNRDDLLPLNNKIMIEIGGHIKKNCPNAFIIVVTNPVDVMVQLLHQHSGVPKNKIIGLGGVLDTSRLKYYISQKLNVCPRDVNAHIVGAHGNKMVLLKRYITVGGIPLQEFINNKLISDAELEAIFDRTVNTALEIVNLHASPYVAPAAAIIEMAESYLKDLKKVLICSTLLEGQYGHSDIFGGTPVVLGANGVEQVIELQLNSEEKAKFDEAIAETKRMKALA
Sequence of Protein kinase 7 (PK7), Plasmodium falciparum 3D7 (PF3D7_0213400) (Q7YTF7 1-343): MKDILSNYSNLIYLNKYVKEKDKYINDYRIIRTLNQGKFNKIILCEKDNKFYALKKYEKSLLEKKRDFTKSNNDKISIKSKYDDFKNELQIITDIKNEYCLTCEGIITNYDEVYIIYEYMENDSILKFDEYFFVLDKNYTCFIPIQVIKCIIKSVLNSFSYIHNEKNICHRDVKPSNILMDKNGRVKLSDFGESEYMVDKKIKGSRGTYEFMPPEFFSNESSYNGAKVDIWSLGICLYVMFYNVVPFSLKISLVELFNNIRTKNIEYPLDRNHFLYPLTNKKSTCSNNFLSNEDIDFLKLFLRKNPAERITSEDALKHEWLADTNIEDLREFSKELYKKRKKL
Sequence of Plasmodium falciparum protein kinase 6 (PK6, PF3D7_1337100) (Q8IDW1 1-305): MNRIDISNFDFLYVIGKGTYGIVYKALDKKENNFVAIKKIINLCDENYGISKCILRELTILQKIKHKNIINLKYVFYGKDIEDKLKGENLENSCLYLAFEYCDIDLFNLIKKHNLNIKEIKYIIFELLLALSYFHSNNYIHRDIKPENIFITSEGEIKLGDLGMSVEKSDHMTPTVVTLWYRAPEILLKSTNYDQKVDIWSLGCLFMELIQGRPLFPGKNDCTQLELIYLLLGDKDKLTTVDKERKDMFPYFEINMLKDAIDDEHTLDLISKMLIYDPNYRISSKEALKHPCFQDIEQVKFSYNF
Sequence of Calcium-dependent protein kinase 1 (Plasmodium falciparum (isolate 3D7)) (P62344 whole entry, looked up): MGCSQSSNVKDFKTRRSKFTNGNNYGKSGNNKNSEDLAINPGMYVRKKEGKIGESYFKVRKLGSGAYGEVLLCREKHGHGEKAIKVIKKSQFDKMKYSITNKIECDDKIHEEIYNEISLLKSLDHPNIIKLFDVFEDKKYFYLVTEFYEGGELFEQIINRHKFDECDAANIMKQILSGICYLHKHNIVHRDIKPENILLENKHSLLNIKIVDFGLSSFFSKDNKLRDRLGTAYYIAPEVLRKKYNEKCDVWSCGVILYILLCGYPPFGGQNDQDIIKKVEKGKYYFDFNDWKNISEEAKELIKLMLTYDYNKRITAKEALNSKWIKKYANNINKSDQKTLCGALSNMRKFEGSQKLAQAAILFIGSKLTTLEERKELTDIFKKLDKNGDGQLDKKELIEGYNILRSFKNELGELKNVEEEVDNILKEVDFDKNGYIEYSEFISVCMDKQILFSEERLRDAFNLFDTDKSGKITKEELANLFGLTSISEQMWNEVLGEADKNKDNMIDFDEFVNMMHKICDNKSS

CC(ON1C(N)=NC(N)=NC1(C)C)c1ccccc1 (stereo not given)
active: growth inhibition [1] 58% | inhibition [2] 65% | growth inhibition [4] 96%
inactive: inhibition [3] 0% | outcome [5] | outcome [6] | outcome [7] | outcome [8]

CC(=O)Nc1ccc(OCCN(CC(C)C)c2ccc(C(F)(F)F)c(C#N)c2)c(Cl)c1
active: growth inhibition [1] 95% | growth inhibition [4] 96%
inactive: inhibition [2] 13% | inhibition [3] 2% | outcome [5] | outcome [6] | outcome [7] | outcome [8]

Cc1cccc2[nH]c(-c3ccc(-c4ccc(NC(=O)Nc5ccc(Cl)cc5)cc4)s3)nc12
active: growth inhibition [1] 100% | inhibition [2] 78% | growth inhibition [4] 101%
inactive: inhibition [3] 7% | outcome [5] | outcome [6] | outcome [7] | outcome [8]

Cn1nc(-c2ccc(Cl)cc2)c2cc(C(=O)NCCN3CCOCC3)sc21
active: growth inhibition [4] 97%
inactive: growth inhibition [1] 29% | inhibition [2] 21% | inhibition [3] -8% | outcome [5] | outcome [6] | outcome [7] | outcome [8]

Fc1ccccc1C=NNc1ccnc2ccccc12
inactive: growth inhibition [1] 26% | inhibition [2] 8% | inhibition [3] 0% | outcome [5] | outcome [6] | outcome [7] | outcome [8]
active: growth inhibition [4] 94%

COc1cc2nc(N3CCC(CNC(=O)c4cccc5cc[nH]c45)CC3)nc(N)c2cc1OC
active: growth inhibition [4] 98%
inactive: growth inhibition [1] 24% | inhibition [2] 33% | inhibition [3] -3% | outcome [5] | outcome [6] | outcome [7] | outcome [8]

COc1ccc2c(c1)CC(NCc1ccc(-c3ccc4nc[nH]c4c3)cc1)C2 (stereo not given)
active: growth inhibition [1] 71% | growth inhibition [4] 100%
inactive: inhibition [2] 30% | inhibition [3] 1% | outcome [5] | outcome [6] | outcome [7] | outcome [8]

Nc1c(-c2ccc(C(=O)NCCNCc3ccccc3)cc2)cnn1-c1ccc(C(F)(F)F)cc1
inactive: growth inhibition [1] 2% | inhibition [2] 23% | inhibition [3] 1% | outcome [5] | outcome [6] | outcome [7] | outcome [8]
active: growth inhibition [4] 85%

COc1cccc(C(O)CNc2ccnc(Nc3ccc(Cl)cc3)n2)c1 (stereo not given)
active: growth inhibition [4] 99%
inactive: growth inhibition [1] 46% | inhibition [2] 31% | inhibition [3] -7% | outcome [5] | outcome [6] | outcome [7] | outcome [8]

c1ccc2c(C3CCN(CCCCOc4ccc5c(c4)CCN(C4CCC4)CC5)CC3)c[nH]c2c1
inactive: inhibition [3] -3% | outcome [5] | outcome [6] | outcome [7] | outcome [8]
active: growth inhibition [1] 100% | inhibition [2] 80% | growth inhibition [4] 102%

COc1ccc(CNCc2ccc(-c3cccc(-c4nc5ccc(C(F)(F)F)cc5[nH]4)c3)cc2)cc1
active: growth inhibition [1] 100% | inhibition [2] 59% | growth inhibition [4] 102%
inactive: inhibition [3] -8% | outcome [5] | outcome [6] | outcome [7] | outcome [8]

CCN(CC)CCN(Cc1ccc(-c2ccc(C(F)(F)F)s2)cc1)C(=O)Cn1c(CCc2cccc(F)c2F)nc(=O)c2ccccc21
active: growth inhibition [4] 94%
inactive: growth inhibition [1] 31% | inhibition [2] 43% | inhibition [3] 3% | outcome [5] | outcome [6] | outcome [7] | outcome [8]

Cc1ccccc1NC(=O)C1CSCN1C(=O)OCc1ccccc1 (stereo not given)
active: growth inhibition [4] 91%
inactive: growth inhibition [1] -1% | inhibition [2] 8% | inhibition [3] -1% | outcome [5] | outcome [6] | outcome [7] | outcome [8]

COc1ccc(S(=O)(=O)NC2CCN(c3ccc(C(F)(F)F)cc3NC(=O)OCC(C)C)CC2)cc1
inactive: growth inhibition [1] 13% | inhibition [2] 19% | inhibition [3] 3% | outcome [5] | outcome [6] | outcome [7] | outcome [8]
active: growth inhibition [4] 85%

CCCCN1CCN(CC(O)CNC(=O)Nc2ccc(Cl)cc2)CC1 (stereo not given)
inactive: inhibition [2] 17% | inhibition [3] -3% | outcome [5] | outcome [6] | outcome [7] | outcome [8]
active: growth inhibition [1] 99% | growth inhibition [4] 101%

COCCN1CCC(CN(C)CC(C)(C)c2nc(-c3ccc(Cl)c(O)c3)c(-c3ccncc3)[nH]2)CC1
active: growth inhibition [4] 94%
inactive: growth inhibition [1] 10% | inhibition [2] -8% | inhibition [3] -2% | outcome [5] | outcome [6] | outcome [7] | outcome [8]

O=C(O)C[C@H](NC(=O)[C@@H]1CCCN1C(=O)c1cccc(-c2ccc(Cl)c(Cl)c2)c1)C(=O)O
inactive: growth inhibition [1] 0% | inhibition [2] -1% | inhibition [3] 0% | outcome [5] | outcome [6] | outcome [7] | outcome [8]
active: growth inhibition [4] 84%

Cc1cc(Nc2cccc(C#N)c2)nc(Nc2ccccc2C)n1
active: growth inhibition [4] 95%
inactive: growth inhibition [1] 46% | inhibition [2] 10% | inhibition [3] 0% | outcome [5] | outcome [6] | outcome [7] | outcome [8]

COc1cc2nc(N3CCN(C(=O)c4c(Cl)nsc4-c4ccccc4Cl)CC3)nc(N)c2cc1OC
active: growth inhibition [1] 101% | inhibition [2] 57% | growth inhibition [4] 100%
inactive: inhibition [3] -6% | outcome [5] | outcome [6] | outcome [7] | outcome [8]

COc1ccc(Nc2nc(NCc3cccnc3)cc(-c3ccc(OC)cc3)n2)cc1
inactive: growth inhibition [1] 16% | inhibition [2] -2% | inhibition [3] 3% | outcome [5] | outcome [6] | outcome [7] | outcome [8]
active: growth inhibition [4] 89%

CN(C)CCOc1ccc(/C(=C(/CCCn2ccnc2)c2ccccc2)c2ccc(O)cc2)cc1
inactive: inhibition [2] 13% | inhibition [3] 3% | outcome [5] | outcome [6] | outcome [7] | outcome [8]
active: growth inhibition [1] 99% | growth inhibition [4] 101%

Cc1cc(C(F)(F)F)n2nc(C(=O)N(Cc3cncn3Cc3ccccc3F)CC3CC3)cc2n1
inactive: inhibition [2] -5% | inhibition [3] 1% | outcome [5] | outcome [6] | outcome [7] | outcome [8]
active: growth inhibition [1] 100% | growth inhibition [4] 100%

CN1CCN(c2cc(NC(=O)c3ccc(-c4ccc(C#N)cc4)cc3)ccc2Cl)CC1
inactive: inhibition [2] 29% | inhibition [3] -5% | outcome [5] | outcome [6] | outcome [7] | outcome [8]
active: growth inhibition [1] 94% | growth inhibition [4] 101%

Cc1cc(NC(=O)c2ccc(S(=O)(=O)N(Cc3ccccc3)C(C)C)cc2)no1
inactive: inhibition [2] -6% | inhibition [3] -1% | outcome [5] | outcome [6] | outcome [7] | outcome [8]
active: growth inhibition [1] 67% | growth inhibition [4] 87%

CC(C)CNCc1cccc(-c2cccc(CN(CCCN3CCN(C)CC3)C(=O)NC3CCCCC3)c2)c1
inactive: inhibition [2] 16% | inhibition [3] 0% | outcome [5] | outcome [6] | outcome [7] | outcome [8]
active: growth inhibition [1] 84% | growth inhibition [4] 100%

O=C(/C=C/c1ccc(Cl)c(Cl)c1)NCCCCCN1CCC(NC(=O)Nc2ccc(OC(F)F)cc2)CC1
inactive: growth inhibition [1] 18% | inhibition [2] 33% | inhibition [3] 6% | outcome [5] | outcome [6] | outcome [7] | outcome [8]
active: growth inhibition [4] 101%

NC(=O)N1CCN(Cc2ccc(Br)cc2)CC1
inactive: growth inhibition [1] 0% | inhibition [3] -5% | outcome [5] | outcome [6] | outcome [7] | outcome [8]
active: inhibition [2] 83% | growth inhibition [4] 96%

Cc1ccc(NC(=O)Nc2ccccc2)cc1-c1ccc(C(=O)Nc2ccncc2)cc1
active: growth inhibition [1] 52% | inhibition [2] 67% | growth inhibition [4] 99%
inactive: inhibition [3] 0% | outcome [5] | outcome [6] | outcome [7] | outcome [8]

CC(C)(C)c1ccc(NC(=O)N[C@@H]2CCN(c3ccnc4ccccc34)C2)cc1
inactive: inhibition [2] 23% | inhibition [3] 0% | outcome [5] | outcome [6] | outcome [7] | outcome [8]
active: growth inhibition [1] 96% | growth inhibition [4] 102%

Cc1ccc(Cl)c2sc(N3CCN(C(=O)c4ccc([N+](=O)[O-])o4)CC3)nc12
inactive: inhibition [2] 21% | inhibition [3] -5% | outcome [5] | outcome [6] | outcome [7] | outcome [8]
active: growth inhibition [1] 94% | growth inhibition [4] 97%

Cc1ccc(CNC(=O)c2ccc(CN3CCCN(Cc4ccsc4)CC3)cc2)cc1
inactive: growth inhibition [1] -1% | inhibition [2] 16% | inhibition [3] 5% | outcome [5] | outcome [6] | outcome [7] | outcome [8]
active: growth inhibition [4] 93%

CCOc1cc(C(=O)Nc2ccc3nc(N4CCN(C)CC4)cc(C)c3c2)cc(OCC)c1OCC
inactive: inhibition [2] 14% | inhibition [3] -1% | outcome [5] | outcome [6] | outcome [7] | outcome [8]
active: growth inhibition [1] 50% | growth inhibition [4] 97%

Cc1ccc(NC(=S)NC2CCN(CCCCCNC(=O)/C=C/c3ccc(Cl)c(Cl)c3)CC2)cc1Cl
inactive: inhibition [2] 45% | inhibition [3] 7% | outcome [5] | outcome [6] | outcome [7] | outcome [8]
active: growth inhibition [1] 56% | growth inhibition [4] 100%

O=C(Cc1cnc[nH]1)Nc1ccc(-c2cccc(-c3nc4ccc(C(F)(F)F)cc4[nH]3)c2)cc1
inactive: inhibition [2] 20% | inhibition [3] -8% | outcome [5] | outcome [6] | outcome [7] | outcome [8]
active: growth inhibition [1] 95% | growth inhibition [4] 101%

CCCCCCN1CCC(NCc2cccc(C#N)c2)CC1
active: growth inhibition [4] 97%
inactive: growth inhibition [1] 9% | inhibition [2] 5% | inhibition [3] -1% | outcome [5] | outcome [6] | outcome [7] | outcome [8]

c1cc(-c2ccc(CNCc3ccsc3)cc2)cc(-c2nc3ccccc3[nH]2)c1
inactive: inhibition [2] 46% | inhibition [3] 2% | outcome [5] | outcome [6] | outcome [7] | outcome [8]
active: growth inhibition [1] 82% | growth inhibition [4] 101%

CCC(CCON1C(N)=NC(N)=NC1(C)C)c1ccc(Cl)cc1 (stereo not given)
active: growth inhibition [1] 95% | inhibition [2] 66% | growth inhibition [4] 94%
inactive: inhibition [3] 1% | outcome [5] | outcome [6] | outcome [7] | outcome [8]

CNCCNc1nccc(N2CCc3ncnc(Nc4ccc(OCc5cccc(F)c5)c(Cl)c4)c3C2)n1
inactive: inhibition [2] 30% | inhibition [3] -4% | outcome [5] | outcome [6] | outcome [7] | outcome [8]
active: growth inhibition [1] 98% | growth inhibition [4] 100%

O=C(Nc1ccccc1)c1cccc(Nc2nccc(Nc3ccc(Oc4ccccc4)cc3)n2)c1
active: growth inhibition [4] 98%
inactive: growth inhibition [1] 11% | inhibition [2] 6% | inhibition [3] -1% | outcome [5] | outcome [6] | outcome [7] | outcome [8]

OCCN1CCN(C(=S)NC2CCCCC2)CC1
active: growth inhibition [4] 93%
inactive: growth inhibition [1] -1% | inhibition [2] 49% | inhibition [3] 1% | outcome [5] | outcome [6] | outcome [7] | outcome [8]
